# Test results from PubChem BioAssay (Tox21).
# Records with an inconclusive call do not appear. Unmarked numbers belong to inactive results. Calls come from the whole dose curve; as a rule, active = well fitted activation curve with a large enough effect in the repeat runs; inconclusive = weak or mixed curves; inactive = flat fitted curve, though single readings scatter.
# Test: A CellTox Green Cytotoxicity Assay to monitor cytotoxicity in HEK293 cells - 8 hour (AID 1224884); note: nearly all actives have a fitted effect of over 35% in size
# Conditions: CellTox Green fluorescence; series mostly up to 76.8 µM; cytotoxicity increase: at the top concentration
# Source text: National Center for Advancing Translational Sciences [NCATS]
# NIH Chemical Genomics Center [NCGC]
# U.S. Environmental Protection Agency [EPA]
# National Institutes of Environmental Health Sciences [NIEHS]
# National Toxicology Program [NTP]
# Cell-based models are critical for drug discovery. Determining the natural cytotoxic effects resulting from test compounds is an essential research activity. A CellTox Green Cytotoxicity Assay to monitor cytotoxicity in real time of continues cell culture during 40 hours of the compound treatment was used to screen Tox21 10K library compounds in Hek293 cells. CellTox Green Cytotoxicity Assay is a nonlytic, homogeneous, biofluorescent method to measure cytotoxicity in cell culture after experimental manipulation. The assay system uses a proprietary asymmetric cyanine dye that is excluded from viable cells but preferentially stains the dead cell's DNA. […] Viable cells produce no appreciable increases in fluorescence. Therefore, the fluorescence signal produced by the binding interaction with dead cell DNA is proportional to cytotoxicity.
# The mixture of Hek293 cell suspension and reagents were dispensed at 600cells/6 ul/well in 1536-well tissue culture treated black solid bottom plates using a Multidrop dispenser. After the assay plates were incubated at a 37 C/5% CO2 incubator for 5 hours, 23 nL of compounds dissolved in DMSO, positive and negative controls was transferred to the assay plate by a pintool work station. The plates were incubated at 37 C for 40 hours. The fluorescence intensity were measured at 0h, 8h, 16h, 24h, 32h and 40h time points using ViewLux plate reader during compound treatment.
# % is set by controls: 0 for no effect and ±100 for the full control effect.
row,Compound,cytotoxicity increase
1,CCOc1cc(OCC)c(C(=O)CCC(=O)O)cc1OCC,-0.31% [at 35.3 µM]
2,CCOC(=O)[C@H](CCc1ccccc1)N[C@H]1CCc2ccccc2N(CC(=O)O)C1=O,1.98% [at 35.3 µM]
3,CCCCOc1ccc(CC(=O)NO)cc1,-2.13% [at 35.3 µM]
4,O=C(O)/C=C/c1cnc[nH]1,-4.43%
5,CC(=O)N(CC(=O)N(C)C)c1ccccc1,-3.33% [at 35.3 µM]
6,O=C(O)Cc1sc(-c2ccccc2)nc1-c1ccc(Cl)cc1,3% [at 35.3 µM]
7,CC(=O)[C@@]1(O)CC[C@H]2[C@@H]3C[C@H](C)C4=CC(=O)CC[C@]4(C)[C@H]3CC[C@@]21C,-0.0102% [at 35.3 µM]
8,CCCCOC(O)CC (stereo not given),6.01%
9,Cc1ccccc1N=Nc1ccc(N=Nc2c(O)ccc3ccccc23)c(C)c1,-5.88% [at 35.3 µM]
10,CC(C(=O)O)c1ccc(-c2ccccc2)c(F)c1 (stereo not given),12.6%
11,CCCC[C@H]1CN(CC2CCOCC2)C(=O)OC12CCN(C1(C)CCN(C(=O)c3c(C)ncnc3C)CC1)CC2,9.52%
12,CCN(CC)C(C)CN1c2ccccc2Sc2ccccc21 (stereo not given),-28.6% [at 35.3 µM]
13,OCCC1CCCCN1 (stereo not given),-0.0999%
14,c1ccc(CNCc2ccccc2)cc1,-1.86%
15,CCCCCCOC(=O)CCC,2.85%
16,CCCCCCCCCCCCCCCC(=O)OC/C=C(C)/C=C/C=C(C)/C=C/C1=C(C)CCCC1(C)C,24.6%
17,N#Cc1c(F)cccc1F,-15.2%
18,CN(C)CCCNCCCN,6.96%
19,CN(C(=O)CCCOc1ccc2[nH]c(=O)ccc2c1)C1CCCCC1,2.26% [at 35.3 µM]
20,CN1CCC[C@@H]1c1cccnc1,-8.73% [at 35.3 µM]

row,Compound,cytotoxicity increase
1,O=C(c1ccccc1)c1ccc2n1CCC2C(=O)O (stereo not given),-0.0499% [at 35.3 µM]
2,CCCCCCCCCCCCCCCCCBr,-3.41% [at 15.8 µM]
3,CCCCCCCC/C=C\CCCCCCCC(N)=O,19.4%
4,CCCCCCCCCCCCCCCBr,5.57% [at 35.3 µM]
5,COc1ccc(C(C)=O)cc1,-4.65%
6,CCOc1ccc2[nH]cc(C(=O)NCc3ccccc3)c(=O)c2n1,-9.54%
7,CC[C@H](C)[C@@H](C(=O)O)n1sc2ccccc2c1=O,-10.3%
8,CCOC(=O)C1=C(C)NC(C)=C(C(=O)OC)C1c1cccc([N+](=O)[O-])c1 (stereo not given),1.28% [at 35.3 µM]
9,CN1CCC(=C2c3ccccc3CCc3sccc32)CC1,3.25% [at 35.3 µM]
10,Oc1ccc(O)c2c(O)cccc12,-8.69%
11,O=S1(=O)c2cccc3cccc(c23)N1CCCN1CCN(c2ccc(F)cc2)CC1,-21.8% [at 35.3 µM]
12,NC1CCN(c2nc3c(cc2F)c(=O)c(C(=O)O)cn3-c2ccc(F)cc2F)C1 (stereo not given),-7.92% [at 35.3 µM]
13,CC(=O)CC(=O)c1ccccc1,4.52%
14,O=C1[C@H](CC[C@H](O)c2ccc(F)cc2)[C@@H](c2ccc(O)cc2)N1c1ccc(F)cc1,3.72% [at 35.3 µM]
15,CC(O)C1CCCCC1 (stereo not given),6.22%
16,Cc1cc(O)ccc1N,5.83%
17,CC(C)(C)c1cc(CCC(=O)OCC(COC(=O)CCc2cc(C(C)(C)C)c(O)c(C(C)(C)C)c2)(COC(=O)CCc2cc(C(C)(C)C)c(O)c(C(C)(C)C)c2)COC(=O)CCc2cc(C(C)(C)C)c(O)c(C(C)(C)C)c2)cc(C(C)(C)C)c1O,9.53% [at 35.3 µM]
18,CCN(CC)CCc1nc(-c2ccccc2)no1,6.52% [at 35.3 µM]
19,CC(C)NCC(O)c1cc(O)cc(O)c1 (stereo not given),-20.2% [at 35.3 µM]
20,O=C1CCCCCO1,-0.34%
